Among the data in PubChem BioAssay (NCI) are growth values, retold here.

Structures are written as SMILES. Where “and” joins values, the source holds several entries; their conditions need not be identical. Identical values can stand only once. The panel holds about 83,000 compounds, 20% with a hit somewhere; the sample as a whole holds those more often.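 In brief: 96-well plates, 48 h treatment, single concentration, percent growth endpoint.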 Calls of active or inactive are those of the source. How the source made its calls: active means growth percent below 10; inactive means the rest.

The test system of one test is OVCAR-3 ovarian. Kind of test: NCI-60 one-dose screen, 48 h (100 = growth as untreated, 0 = no growth, -100 = all killed). The note with it: 10 µM unless noted.
On to `Cc1nc2sc(C(=O)Nc3cccc4ncccc34)c(N)c2cc1C(C)O` (configuration not stated), for which the growth was 54.6% (inactive).
Same read-out and setting: to `N=C(N)c1ccc(-c2ccc(-c3ccc(F)cc3)s2)nc1` belongs 76.9% (inactive); to `CN(C)CCCn1c2nc(=O)[nH]c(=O)c-2nc2cc(Cl)c(Cl)cc21`, -20.9% (active).
As for `Brc1ccc(/C=C(/C2=NCCN2)n2ccc3ccccc32)cc1`, the growth is 77.6% (inactive).
On to `CCOC(=O)c1c(-c2ccc(OC)cc2)c(C#N)c2c(C#N)c(N)nn2c1N`, for which the growth is 5.29% (active).
For `COc1ccc(S(=O)(=O)Nc2cc(Sc3cccc4cccnc34)c(O)c3ccccc23)cc1`, the growth was -81.8% (active).

For a further test, the system named is HS 578T breast. The test is described as above. Conditions: 10 µM unless noted.
Turning to `NC1=CC(=O)c2cccnc2C1=O`, the growth was -10.3% (active).
As to `Cn1c(=O)c2c(nc(Nc3cc(=O)[nH]c(=O)[nH]3)n2Cc2ccccc2)n(C)c1=O`, the growth was -16.6% (active).
Take `O=C(c1ccc(Nc2nccc(NCCCNc3ccnc4cc(Cl)ccc34)n2)cc1)N1CCCCC1`: the growth is 84.8% (inactive).
For `COc1c(NC=O)c2c(c([N+](=O)[O-])c1OC)C(=O)OC2`, the growth was 109% (inactive) and 86.8% (inactive).
The same measure, in the same setting: next, `COc1ccc(Cl)cc1Nc1nc(C(F)(F)F)ccc1C(=O)N/N=C/c1ccc(N(C)C)cc1`: 101% (inactive); `CC1=C2[C@@H](CC1)[C@]1(C)O[C@@](C3CC3)(C[C@H]1OC(=O)CO)[C@H]2OC(=O)/C=C/c1ccccc1`: -14.6% (active); `CC/C=C\C/C=C\C[C@H](O)C/C=C1/C(=O)C=C[C@@H]1C/C=C\CCCC(=O)OC`: 32.6% (inactive).
For the molecule `Cc1[nH]c(C(=O)Nc2nc3ccc(NC(=O)CCN)cc3s2)c(Cl)c1Cl`, the growth is 90.8% (inactive).
For the molecule `COc1cc(Cl)cc(-c2nn(C(=O)NS(=O)(=O)c3ccc(Cl)cc3)cc2-c2ccncc2)c1`, the growth is 73.3% (inactive).
Regarding `C[C@@H]1O[C@@H](O[C@H]2[C@@H](OC(=O)[C@]34CCC(C)(C)C[C@H]3C3=CC[C@@H]5[C@@]6(C)C[C@H](O)[C@H](O[C@@H]7O[C@H](CO)[C@@H](O)[C@H](O)[C@H]7O)[C@@](C)(CO)[C@@H]6CC[C@@]5(C)[C@]3(C)C[C@H]4O)OC[C@@H](O)[C@@H]2O)[C@H](O)[C@H](O[C@@H]2OC[C@@H](O)[C@H](O[C@@H]3OC[C@](O)(CO)[C@H]3O[C@@H]3OC[C@@H](O)[C@H](O)[C@H]3O)[C@H]2O)[C@H]1O[C@@H]1OC[C@](O)(CO)[C@H]1O`, the growth is 97.9% (inactive).
Turning to `Cc1c(O)c(O)cc2c3c(oc12)CC(c1ccc2c(c1)OCO2)CC3=O` (configuration not stated), the growth is 92.2% (inactive).
As for `COc1cc(F)c(/C=C/c2cc(/C=C/c3cc(OC)c(OC)cc3F)n(-c3cc(F)cc(F)c3)n2)cc1OC`, the growth was 38% (inactive).
As to `CN1CCN(CCCN2c3ccccc3Sc3ccc(Cl)cc32)CC1`, the growth was 66.8% (inactive) and 60.3% (inactive).
Consider `O=C(N=Nc1c(O)[nH]c2ccccc12)Nc1ccccc1Cl`, for which the growth is 89.4% (inactive).
For `OCCN1CCN(CC/C=C2\c3ccccc3Sc3ccc(Cl)cc32)CC1`, the growth is 1.43% (active) and 32.3% (inactive).
Turning to `COc1nc2ccc(C)cc2cc1/C=[N+](\[O-])c1ccccc1`, the growth was 91% (inactive).
As for `O=C(CCN1CCOCC1)Nc1cccc(-n2cc(-c3ccncc3)c(-c3ccc(Cl)c(O)c3)n2)c1`, the growth was 7.21% (active).
On the same count and under the same terms, next, `CN1CCN(c2ccc(Nc3ncc(C(N)=O)c(NCCCNC(=O)C4CCC4)n3)cc2)CC1`: 67.2% (inactive); `CN(C)c1ccc2nc3ccc(=O)cc-3sc2c1`: 79.4% (inactive) and 79.2% (inactive); `CC(=O)N1N=C(c2ccc(Nc3nc(Nc4ccc(F)cc4)nc(Nc4ccc(F)cc4)n3)cc2)CC1c1ccccc1` (configuration not stated): 94.8% (inactive).
For the molecule `C/C=C(\C)C(=O)N[C@H]1CC[C@]2(C)C3CC[C@@]4(C)C(CC[C@@H]4C(C)N(C)C)C3CCC2[C@H]1OC(C)=O` (some centres not stated), the growth was -39.9% (active).
On to `Cc1ccc(-c2nc3nc(-c4ccc(Cl)cc4)nc(N4CCCNCC4)c3o2)cc1`, for which the growth is -50.8% (active).
In the case of `Nc1n[nH]c2cccc(C#Cc3cccc(NC(=O)c4ccc(N5CCOCC5)c(C(F)(F)F)c4)c3)c12`, the growth was -11.4% (active).
On to `O=C1C(c2c[nH]c3ccccc23)=C(c2coc3cc(Br)ccc23)C(=O)N1O`, for which the growth is 94.5% (inactive).
For the molecule `Cc1cc(N2CCCCC2)nc(NCc2cc(Nc3ccnc4cc(Cl)ccc34)ccc2F)n1`, the growth is 14.9% (inactive).
For the molecule `CC1(C)C(N)=Nc2cc(OCCCN3Cc4ccc(OCCc5cn(CC(=O)N6CCC(CCN7CCCC7)CC6)nn5)cc4C3)c(OCC3CC3)cc21`, the growth is 97.2% (inactive).
